{"source": "PubChem BioAssay AID1851", "about": "(National Center for Advancing Translational Sciences (NCATS), 2009)", "note": "Among all 16,000 compounds or so, about 2,600 (16%) were called active. About 20% were inconclusive and are not listed. A selection follows. Unmarked numbers belong to inactive results. The call rests on the fitted dose curve; in most records, active means well fitted curve in the direction sought with a large enough effect; inconclusive means small, poorly fitted or top-dose-only effect, or effect the other way; inactive means no such curve, though single readings can be large or run the other way. Numbered stars: 1 amine (or outer) side, 2 acyl side, 3 side chain; on linkers, the order of the positions; unused ones are H or OH. Bridge positions count the residues as written; N and C are the ends. Square brackets hold non-standard residues; d marks the D form. Peptide text beside a SMILES is read from it. I, II: the chains in the order shown. Actinocin(9to1) = Cc1c2oc3c(C)ccc(C(=O)[*:1])c3nc-2c(C(=O)[*:2])c(N)c1=O; aThr = C[C@H](O)[C@H](N)C(=O)O; NMeV = CN[C@H](C(=O)O)C(C)C; Sar = CNCC(=O)O"}
{"molecular_target": "Cytochrome P450 2D6 (Homo sapiens) (UniProt P10635)", "sequence (P10635 whole entry, looked up)": "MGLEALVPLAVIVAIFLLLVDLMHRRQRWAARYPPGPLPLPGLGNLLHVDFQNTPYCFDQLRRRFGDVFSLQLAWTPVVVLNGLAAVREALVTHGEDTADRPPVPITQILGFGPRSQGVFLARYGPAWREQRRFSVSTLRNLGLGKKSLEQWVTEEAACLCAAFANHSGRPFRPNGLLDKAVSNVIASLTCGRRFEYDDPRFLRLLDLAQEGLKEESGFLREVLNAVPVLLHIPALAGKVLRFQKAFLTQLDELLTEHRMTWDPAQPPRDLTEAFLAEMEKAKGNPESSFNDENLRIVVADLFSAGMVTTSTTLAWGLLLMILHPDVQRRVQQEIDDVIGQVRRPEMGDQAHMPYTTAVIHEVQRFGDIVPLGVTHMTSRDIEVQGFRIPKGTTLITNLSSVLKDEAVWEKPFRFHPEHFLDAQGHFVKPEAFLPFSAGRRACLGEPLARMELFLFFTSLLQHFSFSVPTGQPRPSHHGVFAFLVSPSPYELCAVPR", "test": "Cytochrome panel assay with activity outcomes; on activity, negative = inhibition: on the % scale 0 is the no-effect control and ±100 the full control effect", "conditions": "recombinant CYP, pro-luciferin dealkylation, luminescence, p450-cyp2d6; series mostly up to 57.1 µM; activity, negative = inhibition: at the top concentration"}
{"smiles": "CCOc1ccc(NC(=O)N2CCC(C(N)=O)(N3CCCCC3)CC2)cc1", "activity, negative = inhibition": "14.7%"}
{"smiles": "CCCCN1CSC(=S)N(Cc2ccccc2)C1", "AC50": "3980 nM (active)"}
{"smiles": "Cc1ccc(C)c(C(=O)CN2C3=NCCCN3c3ccccc32)c1", "AC50": "10 nM (active)"}
{"smiles": "CC1(C)OC[C@@H]2O[C@H](n3cnc4c(N)nc(Cl)nc43)[C@@H](OS(C)(=O)=O)[C@@H]2O1", "activity, negative = inhibition": "8.22% [at 11.4 µM]"}
{"smiles": "Cc1ccccc1-c1ccc2ncnc(NC3CC3)c2c1", "AC50": "7940 nM (active)"}
{"smiles": "Fc1ccc(Nc2nc(-c3ccoc3)nc3ccccc23)cc1", "activity, negative = inhibition": "-18.4%"}
{"smiles": "COc1cccc(Nc2ncc3nc(-c4cccs4)c(=O)n(CCC#N)c3n2)c1", "activity, negative = inhibition": "-4.4%"}
{"smiles": "O=C(Nn1cc(C(=O)N2CCN(c3ccccc3F)CC2)c2ccccc2c1=O)c1cnccn1", "activity, negative = inhibition": "-6.56%"}
{"smiles": "CC(C)c1nnc(NC(=O)c2sc3ccccc3c2Cl)s1", "activity, negative = inhibition": "-12%"}
{"smiles": "CN(NC(=O)NN)c1ncc(C(F)(F)F)cc1Cl", "activity, negative = inhibition": "-8.29%"}
{"smiles": "Cc1ccc(C(=O)NC(=S)Nc2cccc3nsnc23)cc1", "activity, negative = inhibition": "28.9%"}
{"smiles": "COc1ccc(-c2c(C)oc3c(CN4CCN(CCO)CC4)c(O)ccc3c2=O)cc1OC", "activity, negative = inhibition": "-0.103%"}
{"smiles": "FC(F)(F)c1ccccc1-c1ccc2ncnc(NC3CCNCC3)c2c1", "activity, negative = inhibition": "-19.2%"}
{"smiles": "COc1ccc(C(=O)Nc2ccc(Cl)cc2C(=O)NCCN2CCOCC2)cc1", "AC50": "1260 nM (active)"}
{"smiles": "COC(=O)N1CCC[C@@]2(CCN(c3ccccn3)C2)C1", "AC50": "12600 nM (active)"}
{"smiles": "COC(=O)[C@@]1(Cc2ccc(OC)cc2)[C@H]2c3cc(C(=O)N4CCCC4)n(CCn4cc([N+](=O)[O-])nc4C)c3C[C@H]2CN1C(=O)c1ccccc1", "activity, negative = inhibition": "-0.835%"}
{"smiles": "O=C(c1cnccn1)N1CCC2(CC1)CN(c1cccc(-c3ccccc3)c1)C2", "activity, negative = inhibition": "-1.37%"}
{"smiles": "Cc1ccc(NC(=O)Cn2nc([N+](=O)[O-])c(Br)c2C)cc1C", "activity, negative = inhibition": "-22.2%"}
{"smiles": "N#Cc1ccc(-c2ccc(F)cc2)nc1Oc1ccc(Cl)c(Cl)c1", "activity, negative = inhibition": "1.51%"}
{"smiles": "CCOc1ccc(/C(O)=C2/C(=O)C(=O)N(CCOCCO)C2c2cccnc2)cc1", "note": "(stereo not given)", "activity, negative = inhibition": "0.201%"}
{"smiles": "Cc1ccc(OCC(=O)NNC(=O)c2cc3ccccc3o2)cc1C", "activity, negative = inhibition": "16.4%"}
{"smiles": "CCCN1CCC(=NNC(=O)c2ccc(Br)o2)CC1", "AC50": "7080 nM (active)"}
{"smiles": "COc1cccc(NC(=O)CSc2nnc(CN3CCOCC3)n2C)c1", "activity, negative = inhibition": "-4.66%"}
{"smiles": "COc1ccc2c(c1)N(C[C@@H](C)CN(C)C)c1ccccc1S2", "AC50": "63.1 nM (active)"}
{"smiles": "Cc1noc(C)c1C(=O)N1CCC2(CCN(Cc3ccccc3)CC2)CC1", "activity, negative = inhibition": "-1.81%"}
{"smiles": "C=CCNC(=S)N1CCN(c2ncc3c(=O)c(C(=O)O)cn(CC)c3n2)CC1", "activity, negative = inhibition": "-0.755%"}
{"smiles": "O=C(/C=C\\c1ccc(O)c(O)c1)O[C@@H](Cc1ccc(O)c(O)c1)C(=O)O", "activity, negative = inhibition": "7.2%"}
{"smiles": "COc1ccccc1NC(=O)CN1CCN(c2ccccc2F)CC1", "activity, negative = inhibition": "-23.7%"}
{"smiles": "O=C(O)C[n+]1ccccc1", "activity, negative = inhibition": "-8.09% [at 11.4 µM]"}
{"smiles": "CN1CCN(c2ncc3nc(-c4cc(F)cc(F)c4)c(=O)n(Cc4cccs4)c3n2)CC1", "activity, negative = inhibition": "-0.882%"}
{"smiles": "CCN(CC(=O)Nc1ccc2c(c1)OCCO2)C(=O)c1cccc(S(=O)(=O)N2CCOCC2)c1", "activity, negative = inhibition": "-15.4%"}
{"smiles": "CC(=O)c1c(C)nc(-c2ccccc2)n1O", "activity, negative = inhibition": "4.36%"}
{"smiles": "CCNCc1cc(OCC)c(OCC(=O)NCCc2ccccc2)cc1Cl", "AC50": "12600 nM (active)"}
{"smiles": "CO[C@H]1COC(=O)C/C=C\\[C@H](C)[C@@H](NS(=O)(=O)c2ccc(C)cc2)COC(=O)C/C=C\\[C@@H]1C", "activity, negative = inhibition": "3.82% [at 11.4 µM]"}
{"smiles": "c1ccc(CNc2ccnc(-c3ccc4c(c3)OCO4)n2)cc1", "AC50": "1580 nM (active)"}
{"smiles": "CC(C)[C@H](NC(=O)OC(C)(C)C)[C@@H](O)CC(=O)C(C)(C)C", "activity, negative = inhibition": "3.85% [at 11.4 µM]"}
{"smiles": "C[C@@H](C(=O)Nc1ccc2ccccc2c1)[C@@H]1C[C@@]1(C)[C@@H](N)c1ccccc1", "AC50": "12600 nM (active)"}
{"smiles": "N#CCCn1c(=O)c(-c2ccc(Cl)cc2)nc2cnc(N3CCOCC3)nc21", "activity, negative = inhibition": "7.8%"}
{"smiles": "COC(=O)[C@@]1(Cc2ccc(OC)cc2)[C@H]2c3cc(C(=O)N4CCCC4)n(CCc4c[nH]c5ccc(O)cc45)c3C[C@H]2CN1C(=O)c1ccccc1", "activity, negative = inhibition": "4.23%"}
{"smiles": "CC(C)(C)C1CCC(OCC(O)CN2CCN(c3ccccc3)CC2)CC1", "note": "(stereo not given)", "AC50": "6310 nM (active)"}
{"smiles": "O=C(NCc1ccc(Cl)cc1)c1ccc(Cl)cc1[N+](=O)[O-]", "activity, negative = inhibition": "-15.3%"}
{"smiles": "COc1ccc(-c2ccc(/C=C3\\C(=O)N(c4ccccc4)N=C3c3ccccc3)o2)c([N+](=O)[O-])c1", "activity, negative = inhibition": "-5.74%"}
{"smiles": "Cc1nonc1NCn1nnc2ccccc21", "activity, negative = inhibition": "8.37%"}
{"smiles": "COc1ccc(CC(=S)N2CCOCC2)cc1OC", "activity, negative = inhibition": "0.628%"}
{"smiles": "CC(=O)/C(=C\\c1ccccc1F)C(=O)c1ccccc1", "activity, negative = inhibition": "-1.17% [at 11.4 µM]"}
{"smiles": "c1cn(-c2ccnc(-c3ccc4c(c3)OCO4)n2)cn1", "AC50": "3160 nM (active)"}
{"smiles": "CN1CCN(C2CC(=O)N(Cc3ccc(N4CCCC4=O)cc3)C2=O)CC1", "note": "(stereo not given)", "activity, negative = inhibition": "2%"}
{"smiles": "OCCN1CCN(c2nc(N3CCCCC3)nc(N3CCCCC3)n2)CC1", "activity, negative = inhibition": "-15%"}
{"smiles": "Cc1c2oc3c(C)ccc(C(=O)N[C@@H]4C(=O)N[C@@H](C(C)C)C(=O)N5CCC[C@@H]5C(=O)N(C)CC(=O)N(C)[C@@H](C(C)C)C(=O)O[C@H]4C)c3nc-2c(C(=O)N[C@@H]2C(=O)N[C@@H](C(C)C)C(=O)N3CCC[C@@H]3C(=O)N(C)CC(=O)N(C)[C@@H](C(C)C)C(=O)O[C@H]2C)c(N)c1=O", "note": "(I: [aThr]V[dP][Sar][NMeV] / II: [aThr]V[dP][Sar][NMeV]; ester I:1-I:C, II:1-II:C; linker I:N-II:N via Actinocin(9to1))", "activity, negative = inhibition": "2.32%"}
{"smiles": "O=C(NNc1nc2ccccc2s1)C1CC1", "activity, negative = inhibition": "-14.5%"}
{"smiles": "C=CCNC(=O)c1cccn1-c1ccsc1C(=O)OC", "activity, negative = inhibition": "15.1%"}
{"smiles": "COc1ccc(C(O)P(=O)(OC(C)C)OC(C)C)cc1OC", "note": "(stereo not given)", "activity, negative = inhibition": "-13.6%"}
{"smiles": "O=C(Nc1cccc(Cl)c1)N1CCN2C(=O)c3ccccc3C12c1ccccc1", "note": "(stereo not given)", "AC50": "10000 nM (active)"}
{"smiles": "CC(=O)c1ccc(-n2c(CCC(=O)O)ccc2-c2cccs2)cc1", "activity, negative = inhibition": "-10.7%"}
{"smiles": "Oc1ccc(Cl)cc1Cc1cc(Cl)cc(Cc2cc(Cl)ccc2O)c1O", "activity, negative = inhibition": "-10.5% [at 11.4 µM]"}
